# Laboratory results: the supplement of paper PMC3334620
# Whole data set: some 33,000 sequences, median “E-score (-0.5 to 0.5)” near -0.035, cut for the highest 2% near 0.35. Only a selection was taken, and the highest values are over-represented in it overall.
# Target: T1, Pdr3 (UniProt P33200)
# T1 sequence: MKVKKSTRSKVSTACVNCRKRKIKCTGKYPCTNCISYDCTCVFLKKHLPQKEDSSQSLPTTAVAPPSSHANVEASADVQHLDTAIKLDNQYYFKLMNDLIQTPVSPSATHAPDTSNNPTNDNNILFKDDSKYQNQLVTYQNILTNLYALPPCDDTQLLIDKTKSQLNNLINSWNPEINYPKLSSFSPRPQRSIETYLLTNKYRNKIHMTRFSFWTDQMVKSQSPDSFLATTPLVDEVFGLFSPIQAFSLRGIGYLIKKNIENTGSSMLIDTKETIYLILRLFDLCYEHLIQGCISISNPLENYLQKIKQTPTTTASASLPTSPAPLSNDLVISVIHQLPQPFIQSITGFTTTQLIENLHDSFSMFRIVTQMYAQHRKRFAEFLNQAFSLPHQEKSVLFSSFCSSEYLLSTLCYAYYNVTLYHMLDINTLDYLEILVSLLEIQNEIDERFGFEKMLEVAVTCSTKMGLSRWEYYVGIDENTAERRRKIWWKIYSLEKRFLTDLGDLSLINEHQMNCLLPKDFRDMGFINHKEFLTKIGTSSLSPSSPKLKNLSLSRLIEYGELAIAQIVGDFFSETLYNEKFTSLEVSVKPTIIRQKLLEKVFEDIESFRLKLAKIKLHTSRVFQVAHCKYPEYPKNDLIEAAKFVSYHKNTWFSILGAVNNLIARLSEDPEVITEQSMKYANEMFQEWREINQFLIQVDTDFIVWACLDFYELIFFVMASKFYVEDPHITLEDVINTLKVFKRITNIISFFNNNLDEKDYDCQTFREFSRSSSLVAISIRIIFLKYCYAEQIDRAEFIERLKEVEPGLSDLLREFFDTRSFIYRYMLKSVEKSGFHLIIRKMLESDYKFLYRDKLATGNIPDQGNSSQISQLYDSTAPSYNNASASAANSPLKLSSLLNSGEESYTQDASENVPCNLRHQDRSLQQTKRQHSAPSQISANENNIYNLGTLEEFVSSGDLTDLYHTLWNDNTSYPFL
# Test: PBM E-score (8-mer binding enrichment) (E-score (-0.5 to 0.5)); higher = stronger / more preferred TF binding
# Settings: protein concentration: 200 nM; construct: GST-full length
# In short: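 Masliner-normalised scans of fluorescent anti-GST signal were the basis for scoring. That signal came from GST-tagged yeast transcription factors applied at about 100-200 nM to double-stranded universal all-10-mer Agilent arrays on fresh or once-stripped slides. Each ungapped eight-base word, pooled with its reverse complement, received an E-score from the Universal PBM Analysis Suite.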
row,Sequence,PBM E-score
1,CGGATATA,0.346
2,ATCCCCCG,0.278
3,CCCGGAAG,0.419
4,GGCGCCTA,-0.0415
5,CAGGCGTA,-0.145
6,GTCCCAAA,-0.154
7,ATGACCCA,-0.0734
8,AGGAACTA,0.0717
9,ACAACGGA,0.375
10,ATGCGGAG,0.0777
11,GCGGCCGC,0.35
12,AGGGGAAA,-0.0896
13,GTCCGCAC,0.215
14,CGTGTTCA,-0.0434
15,CCGGGAGG,0.334
16,ACAATGCT,-0.171
17,CCGGGAGA,0.369
18,TCCCATCA,-0.209
19,AGATGGAG,-0.127
20,ACGAGGCA,-0.211
21,GGGAAATA,0.0401
22,ATTCGGAA,0.415
23,GTCTCTTA,0.0669
24,GCCGAAAA,0.276
25,TCGGAGAA,0.225

row,Sequence,PBM E-score
1,ACTCCCGA,0.0347
2,CCCGGCGG,0.382
3,GGACAATA,0.28
4,AGAGCGGA,0.229
5,AGAAGCCG,0.213
6,CCCTCGGC,0.173
7,GTTCAAAC,-0.0193
8,ACATCCCG,0.415
9,GATTCCCC,0.0929
10,GCGGATCA,0.296
11,GTTCGGGA,0.233
12,ATCCGGGG,0.389
13,ACGGCCGG,0.344
14,AACAGCTT,0.048
15,AGCACTTA,-0.102
16,ACGGAGTA,0.297
17,AATATTCA,0.0722
18,AAGAGATA,-0.206
19,CTCCCGGC,0.368
20,GGCCGGAA,0.431
21,TAAGCGTA,-0.311
22,AGGATCAC,-0.231
23,CAGATGCA,-0.278
24,ACCCGTGA,0.0325
25,CCCCCGCG,0.349

row,Sequence,PBM E-score
1,CCTCCAGG,-0.269
2,ATTCCCGG,0.393
3,ACTCCGAG,0.28
4,CCGATCCA,0.155
5,CCCCGGCC,0.0967
6,GATTTAAA,-0.159
7,CACCGGAG,0.253
8,CATAACCG,0.135
9,CCGGTCCA,0.0798
10,GCCGGCGA,0.36
11,GAAGGAAC,0.0934
12,TCGAGAAA,-0.197
13,CAGGCCAC,0.00119
14,AATCTTGT,0.126
15,CACTTTAG,-0.149
16,AGGCAACG,0.00606
17,ATCGGACC,0.313
18,ATATCGAT,0.104
19,GGGATCCC,0.374
20,GGCCAGAC,0.075
21,CTTCCGTA,0.379
22,AGAACGTA,-0.0336
23,CTGAATTC,-0.136
24,GTTTCTCA,-0.134
25,TCCCGAAA,0.206

row,Sequence,PBM E-score
1,CACGGACG,0.324
2,AAAGCTCA,-0.213
3,TCCGTCGA,0.39
4,AGGAAGGA,-0.363
5,CGGCTCGA,0.174
6,GTGCGGCA,0.0901
7,CCGATCCC,0.175
8,CGTTAGAG,-0.0371
9,CCGGGTCC,0.365
10,ATTACACA,-0.0105
11,ACGGACGA,0.304
12,CTCCGCGC,0.368
13,ATCCCGAA,0.308
14,CTACAAAG,-0.116
15,CCGCCACC,0.0657
16,CTAAGAAG,-0.0671
17,CCGGGTCA,0.349
18,ACCGCGGA,0.488
19,CGGTCTTC,0.123
20,CAGCTTAC,-0.193
21,GCTTTCAC,-0.107
22,AGTTGCCG,0.196
23,ACTAGCCG,0.105
24,AAGGAAGA,-0.2
25,CTTTCCTC,-0.162

row,Sequence,PBM E-score
1,CATCCCGG,0.431
2,AGCCGGAC,0.345
3,CGGAACCG,0.482
4,ATGTCCGA,0.207
5,AGGAAGCA,-0.16
6,CCATACCC,0.0565
7,CAATCATG,-0.189
8,CTCGCGCA,-0.029
9,CACCCGCC,0.332
10,CGTGGAAA,0.243
11,CAGAACGC,0.0429
12,ACGCCCAA,0.00636
13,CCGGGAAC,0.362
14,CTGCCGGC,0.339
15,CGAACTCG,0.17
16,GCGGCCGA,0.222
17,AGTCTCGG,0.101
18,ACCTTCCT,-0.244
19,ACTCCCGG,0.356
20,CCCCGGAC,0.33
21,CGGCGGTC,0.145
22,ACTTCCGG,0.42
23,AGAGAAGG,-0.0862
24,GGTCAAAC,0.0507
25,GTAGTGAC,0.0971

row,Sequence,PBM E-score
1,AAGGTCAG,-0.201
2,GTAAGAAC,-0.0573
3,GACCGGAC,0.28
4,ATCCGGAG,0.433
5,TCACGAAA,0.0507
6,CTCGGCAG,0.219
7,CGGGAAGA,0.391
8,TCTCGTAA,-0.0824
9,GAGCGTCC,-0.174
10,ATTCCGAG,0.449
11,ATAAATAC,0.176
12,GCCAGTAC,-0.0709
13,GATCCGTA,0.336
14,TACGGAAA,0.402
15,CATTTCCC,0.203
16,ACTTACCG,0.233
17,CCTAACTA,-0.0709
18,GATGCGCA,0.0246
19,GCGGGTCC,0.243
20,GTCTCGGA,0.306
21,ACGAGATC,0.00781
22,AGGAAACC,0.00802
23,CGCGGAAA,0.476
24,CAACCGGA,0.379
25,ACGGGCCA,0.117

row,Sequence,PBM E-score
1,GGCCGATA,0.0764
2,CTCGGACC,0.359
3,ATCCCGTG,0.396
4,ACCCCGTG,0.181
5,GGTCCGTA,0.293
6,ATTTTCCA,0.122
7,ATTCCGTG,0.467
8,ACGGATAA,0.375
9,ATCCGCAA,0.222
10,AGGCAGGG,-0.153
11,ACTGTAGC,-0.197
12,ACCATAGG,-0.229
13,AGCGCGGA,0.331
14,ATAGTCAT,-0.0921
15,CATCCCCC,0.0287
16,ATTACGGG,-0.0819
17,CCTGGTCA,-0.169
18,AATTCGGC,0.173
19,AGCTTCGA,-0.102
20,ATTGTCGG,0.193
21,CATTTCTC,0.0391
22,AAGCGAAG,-0.0806
